# From PubChem BioAssay AID1159580 (chemical genetic matrix, 2015)
# Out of some 5,500 compounds screened, about 2,000 (36%) were called active. About 18% were inconclusive and are not listed. Some of the results follow. Values without a mark were called inactive. Cut-off read from the data, not from the text of the source: active = normalized growth mostly below about 0.91 (no sharp cut-off); inconclusive = no clear call, values can overlap the other calls; inactive = mostly above about 0.92.
# Assay: chemical genetic growth profiling, strain panel (AID 1159580);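 note: tested at 20 µM; growth read once vehicle control cultures reached saturation at 30 °C; 1 = growth at the plate median or of vehicle wells; lower values mean less growth of the strain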
# Conditions: growth OD
# [1] = S. cerevisiae deletion strains, locus YDL101C, strain DUN1, stronger effect = lower value
# [2] = S. cerevisiae deletion strains, locus YHR030C, strain SLT2, stronger effect = lower value
smiles,measurement,setting,value
CC(=O)c1ccc(N2C(=O)CSCC2=O)cc1,normalized growth,"S. cerevisiae deletion strains, locus YAL013W, strain DEP1, stronger effect = lower value",0.999
same,normalized growth,"S. cerevisiae deletion strains, locus YBR229C, strain ROT2, stronger effect = lower value",0.999
same,normalized growth,[1],1.01
same,normalized growth,"S. cerevisiae deletion strains, locus YDL134C, strain PPH21, stronger effect = lower value",0.977
same,normalized growth,"S. cerevisiae deletion strains, locus YDR150W, strain NUM1, stronger effect = lower value",0.984
same,normalized growth,"S. cerevisiae deletion strains, locus YEL061C, strain CIN8, stronger effect = lower value",1.02
same,normalized growth,"S. cerevisiae deletion strains, locus YGR078C, strain PAC10, stronger effect = lower value",1
same,normalized growth,"S. cerevisiae deletion strains, locus YGR229C, strain SMI1, stronger effect = lower value",0.972
same,normalized growth,[2],1.02
same,normalized growth,"S. cerevisiae deletion strains, locus YHR087W, strain rtc3, stronger effect = lower value",1
same,normalized growth,"S. cerevisiae deletion strains, locus YJR043C, strain POL32, stronger effect = lower value",0.991
same,normalized growth,"S. cerevisiae deletion strains, locus YJR075W, strain HOC1, stronger effect = lower value",1.02
same,normalized growth,"S. cerevisiae deletion strains, locus YLR039C, strain RIC1, stronger effect = lower value",0.962
same,normalized growth,"S. cerevisiae deletion strains, locus YLR058C, strain SHM2 (second series), stronger effect = lower value",0.999
same,normalized growth,"S. cerevisiae deletion strains, locus YLR085C, strain ARP6, stronger effect = lower value",1.04
same,normalized growth,"S. cerevisiae deletion strains, locus YLR262C, strain YPT6, stronger effect = lower value",0.912
same,normalized growth,"S. cerevisiae deletion strains, locus YML094W, strain GIM5, stronger effect = lower value",1.03
same,normalized growth,"S. cerevisiae deletion strains, locus YMR219W, strain ESC1, stronger effect = lower value",0.994
same,normalized growth,"S. cerevisiae deletion strains, locus YMR263W, strain SAP30, stronger effect = lower value",0.999
same,normalized growth,"S. cerevisiae deletion strains, locus YMR307W, strain GAS1, stronger effect = lower value",1.11
same,normalized growth,"S. cerevisiae deletion strains, locus YNL153C, strain GIM3, stronger effect = lower value",1.01
same,normalized growth,"S. cerevisiae deletion strains, locus YNL298W, strain CLA4 (second series), stronger effect = lower value",0.992
same,normalized growth,"S. cerevisiae deletion strains, locus YNL322C, strain KRE1, stronger effect = lower value",0.988
same,normalized growth,"S. cerevisiae deletion strains, locus YNR030W, strain Alg12, stronger effect = lower value",0.996
same,normalized growth,"S. cerevisiae deletion strains, locus YPL055C, strain LGE1, stronger effect = lower value",1.02
same,normalized growth,"S. cerevisiae deletion strains, locus YPL241C, strain CIN2, stronger effect = lower value",0.983
same,normalized growth,"S. cerevisiae deletion strains, locus YPR135W, strain CTF4, stronger effect = lower value",0.99
same,normalized growth,"S. cerevisiae strains, strain wild type, stronger effect = lower value",0.97
CC1=CC(=O)N(c2ccc(F)c(Cl)c2)C1=O,normalized growth,"S. cerevisiae deletion strains, locus YAR019C, strain CDC15, stronger effect = lower value",0.966
same,normalized growth,"S. cerevisiae deletion strains, locus YBL105C, strain PKC1, stronger effect = lower value",0.974
same,normalized growth,"S. cerevisiae deletion strains, locus YBR135W, strain CKS1, stronger effect = lower value",0.964
same,normalized growth,"S. cerevisiae deletion strains, locus YBR136W, strain MEC1, stronger effect = lower value",0.971
same,normalized growth,"S. cerevisiae deletion strains, locus YBR160W, strain CDC28, stronger effect = lower value",0.975
same,normalized growth,"S. cerevisiae deletion strains, locus YDL017W, strain CDC7, stronger effect = lower value",0.966
same,normalized growth,"S. cerevisiae deletion strains, locus YDL028C, strain MPS1, stronger effect = lower value",0.976
same,normalized growth,[1],0.76 (active)
same,normalized growth,"S. cerevisiae deletion strains, locus YDL108W, strain KIN28, stronger effect = lower value",0.979
same,normalized growth,"S. cerevisiae deletion strains, locus YDL132W, strain cdc53, stronger effect = lower value",0.986
same,normalized growth,"S. cerevisiae deletion strains, locus YDL214C, strain PRR2, stronger effect = lower value",0.345 (active)
same,normalized growth,"S. cerevisiae deletion strains, locus YDR052C, strain DBF4, stronger effect = lower value",0.978
same,normalized growth,"S. cerevisiae deletion strains, locus YDR054C, strain cdc34, stronger effect = lower value",0.983
same,normalized growth,"S. cerevisiae deletion strains, locus YDR226W, strain ADK1, stronger effect = lower value",0.97
same,normalized growth,"S. cerevisiae deletion strains, locus YDR477W, strain SNF1, stronger effect = lower value",0.376 (active)
same,normalized growth,"S. cerevisiae deletion strains, locus YER123W, strain YCK3, stronger effect = lower value",0.243 (active)
same,normalized growth,"S. cerevisiae deletion strains, locus YER133W, strain GLC7, stronger effect = lower value",0.371 (active)
same,normalized growth,"S. cerevisiae deletion strains, locus YFL009W, strain cdc4, stronger effect = lower value",0.974
same,normalized growth,"S. cerevisiae deletion strains, locus YFL029C, strain CAK1, stronger effect = lower value",0.96
same,normalized growth,"S. cerevisiae deletion strains, locus YFR003C, strain YPI1, stronger effect = lower value",0.975
same,normalized growth,"S. cerevisiae deletion strains, locus YFR019W, strain FAB1, stronger effect = lower value",0.443 (active)
same,normalized growth,"S. cerevisiae deletion strains, locus YFR028C, strain CDC14, stronger effect = lower value",0.967
same,normalized growth,"S. cerevisiae deletion strains, locus YGR040W, strain KSS1, stronger effect = lower value",0.461 (active)
same,normalized growth,"S. cerevisiae deletion strains, locus YGR052W, strain FMP48, stronger effect = lower value",0.387 (active)
same,normalized growth,"S. cerevisiae deletion strains, locus YGR092W, strain DBF2, stronger effect = lower value",0.335 (active)
same,normalized growth,[2],0.173 (active)
same,normalized growth,"S. cerevisiae deletion strains, locus YHR079C, strain IRE1, stronger effect = lower value",0.195 (active)
same,normalized growth,"S. cerevisiae deletion strains, locus YHR082C, strain KSP1, stronger effect = lower value",0.235 (active)
same,normalized growth,"S. cerevisiae deletion strains, locus YHR205W, strain SCH9, stronger effect = lower value",0.395 (active)
same,normalized growth,"S. cerevisiae deletion strains, locus YIL147C, strain SLN1, stronger effect = lower value",0.975
same,normalized growth,"S. cerevisiae deletion strains, locus YJL095W, strain BCK1, stronger effect = lower value",0.168 (active)
same,normalized growth,"S. cerevisiae deletion strains, locus YJL128C, strain PBS2, stronger effect = lower value",0.953
same,normalized growth,"S. cerevisiae deletion strains, locus YJL157C, strain FAR1, stronger effect = lower value",0.377 (active)
same,normalized growth,"S. cerevisiae deletion strains, locus YJR016C, strain ILV3, stronger effect = lower value",0.987
same,normalized growth,"S. cerevisiae deletion strains, locus YJR066W, strain TOR1 (second series), stronger effect = lower value",0.219 (active)
same,normalized growth,"S. cerevisiae deletion strains, locus YJR066W, strain TOR1, stronger effect = lower value",0.166 (active)
same,normalized growth,"S. cerevisiae deletion strains, locus YKL048C, strain ELM1, stronger effect = lower value",0.474 (active)
same,normalized growth,"S. cerevisiae deletion strains, locus YKL067W, strain YNK1, stronger effect = lower value",0.347 (active)
same,normalized growth,"S. cerevisiae deletion strains, locus YKL101W, strain HSL1, stronger effect = lower value",0.386 (active)
same,normalized growth,"S. cerevisiae deletion strains, locus YKL193C, strain SDS22, stronger effect = lower value",0.974
same,normalized growth,"S. cerevisiae deletion strains, locus YKL203C, strain TOR2, stronger effect = lower value",0.506 (active)
same,normalized growth,"S. cerevisiae deletion strains, locus YLR113W, strain HOG1, stronger effect = lower value",0.335 (active)
same,normalized growth,"S. cerevisiae deletion strains, locus YLR133W, strain CKI1, stronger effect = lower value",0.457 (active)
same,normalized growth,"S. cerevisiae deletion strains, locus YLR403W, strain SFP1, stronger effect = lower value",0.404 (active)
same,normalized growth,"S. cerevisiae deletion strains, locus YML070W, strain DAK1, stronger effect = lower value",0.274 (active)
same,normalized growth,"S. cerevisiae deletion strains, locus YMR001C, strain CDC5, stronger effect = lower value",0.962
same,normalized growth,"S. cerevisiae deletion strains, locus YMR205C, strain PFK2 (second series), stronger effect = lower value",0.407 (active)
same,normalized growth,"S. cerevisiae deletion strains, locus YMR277W, strain FCP1, stronger effect = lower value",0.973
same,normalized growth,"S. cerevisiae deletion strains, locus YNL006W, strain LST8, stronger effect = lower value",0.982
same,normalized growth,"S. cerevisiae deletion strains, locus YNL020C, strain ARK1, stronger effect = lower value",0.477 (active)
same,normalized growth,"S. cerevisiae deletion strains, locus YNL161W, strain CBK1, stronger effect = lower value",0.963
same,normalized growth,"S. cerevisiae deletion strains, locus YNL183C, strain NPR1, stronger effect = lower value",0.156 (active)
same,normalized growth,"S. cerevisiae deletion strains, locus YNL207W, strain RIO2, stronger effect = lower value",0.973
same,normalized growth,"S. cerevisiae deletion strains, locus YNL222W, strain SSU72, stronger effect = lower value",0.973
same,normalized growth,"S. cerevisiae deletion strains, locus YNL307C, strain MCK1 (second series), stronger effect = lower value",0.34 (active)
same,normalized growth,"S. cerevisiae deletion strains, locus YOL078W, strain AVO1, stronger effect = lower value",0.966
same,normalized growth,"S. cerevisiae deletion strains, locus YOL136C, strain PFK27, stronger effect = lower value",0.335 (active)
same,normalized growth,"S. cerevisiae deletion strains, locus YOR061W, strain CKA2, stronger effect = lower value",0.549 (active)
same,normalized growth,"S. cerevisiae deletion strains, locus YOR119C, strain RIO1, stronger effect = lower value",0.524 (active)
same,normalized growth,"S. cerevisiae deletion strains, locus YOR231W, strain MKK1, stronger effect = lower value",0.225 (active)
same,normalized growth,"S. cerevisiae deletion strains, locus YOR329C, strain SCD5, stronger effect = lower value",0.98
same,normalized growth,"S. cerevisiae deletion strains, locus YPL031C, strain PHO85, stronger effect = lower value",0.233 (active)
same,normalized growth,"S. cerevisiae deletion strains, locus YPL153C, strain RAD53, stronger effect = lower value",0.398 (active)
same,normalized growth,"S. cerevisiae deletion strains, locus YPL204W, strain HRR25, stronger effect = lower value",0.455 (active)
same,normalized growth,"S. cerevisiae deletion strains, locus YPL209C, strain IPL1, stronger effect = lower value",0.964
same,normalized growth,"S. cerevisiae deletion strains, locus YPL256C, strain CLN2, stronger effect = lower value",0.206 (active)
same,normalized growth,"S. cerevisiae deletion strains, locus YPR025C, strain CCL1, stronger effect = lower value",0.97
same,normalized growth,"S. cerevisiae deletion strains, locus YPR106W, strain ISR1, stronger effect = lower value",0.974
same,normalized growth,"S. cerevisiae deletion strains, locus YPR111W, strain DBF20, stronger effect = lower value",0.976
same,normalized growth,"S. cerevisiae deletion strains, strain NNK1, stronger effect = lower value",0.973
same,normalized growth,"S. cerevisiae deletion strains, strain TSCII, stronger effect = lower value",0.966
